Bioassay records deposited in PubChem BioAssay by National Center for Advancing Translational Sciences (NCATS).
gsp antagonist: antagonists of gsp mutant (McCune-Albright syndrome); hit rate 0.4% among 340,000; Potency, µM (series often up to 76.9 µM), hits mostly inhibitors; AID 624288; gsp-mutant cells, cAMP HTRF, 30 min; calls by dose curve; cell line not stated here;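 note: intracellular cAMP measured with PDE inhibitor Ro 20-1724 present during compound exposure; nearly all actives have a fitted effect of over 65% in size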
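G418-selected cells were plated in DMEM/10% FBS for 16-24 h at 37C, then treated with compounds plus the PDE inhibitor […] (300 uM solution added) for 30 min at 37C. Intracellular cAMP was measured by HTRF after 30 min lysis at room temperature.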
mIDH1 inhibitor: blocks human mutant IDH1 R132H enzyme. AID 602179. O75874. Potency, µM (titrated, usually from 76.6 µM), actives largely listed as inhibitors. hit rate 0.093% among 390,000. IDH1-R132H enzyme, NADPH consumption, diaphorase/resazurin fluorescence; note: nearly all actives have a fitted effect of over 65% in size
Target sequence (O75874 whole entry R132H, stated change not applied): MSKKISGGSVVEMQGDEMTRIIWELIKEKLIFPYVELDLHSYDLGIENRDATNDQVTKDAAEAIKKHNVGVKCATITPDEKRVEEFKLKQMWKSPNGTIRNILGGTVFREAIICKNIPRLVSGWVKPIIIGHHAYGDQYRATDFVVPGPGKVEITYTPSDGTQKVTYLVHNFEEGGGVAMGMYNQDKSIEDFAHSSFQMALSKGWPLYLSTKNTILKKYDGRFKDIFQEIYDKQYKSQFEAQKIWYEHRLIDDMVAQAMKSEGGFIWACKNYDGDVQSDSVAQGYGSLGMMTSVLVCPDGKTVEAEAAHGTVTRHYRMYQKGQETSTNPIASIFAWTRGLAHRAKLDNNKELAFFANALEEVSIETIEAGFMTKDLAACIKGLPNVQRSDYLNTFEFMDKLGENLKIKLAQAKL
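IDH1-R132H (0.5 ug/mL dispensed) in pH 7.5 Tris buffer was preincubated 30 min with compound, then given a substrate mix of 0.016 mM NADPH and 2 mM alpha-KG for 80 min at room temperature; remaining NADPH was read by diaphorase/resazurin fluorescence.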
BRCA1 expr act: increases BRCA1 expression; Potency, µM (titrated, usually from 46.1 µM), actives largely listed as activators; hit rate 1.1% among 380,000; MCF7-BRCA1-FFLuc reporter, luminescence, 48 h; response scale: scaled: vehicle 0%, 10 µM genistein 100%; note: nearly all actives have a fitted effect of over 80% in size
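Luminescence from a BRCA1-driven firefly luciferase in MCF7 cells was the read-out, taken 15 min after substrate addition following 48 h compound exposure at 37 °C. Data were normalized to a 10 microM genistein control and DMSO vehicle.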
gsp ag: activates gsp, the McCune-Albright syndrome mutation. Potency, µM (top dose mostly 76.9 µM), most hits filed as activators. AID 624287. hit rate 0.13% among 340,000. gsp mutant cells, cAMP HTRF, 30 min; active = well fitted activation curve with a large enough effect; inconclusive = small, poorly fitted or top-dose-only effect, or another doubt; inactive = no such curve, though single readings can be large or run the other way; cell line not stated here;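 note: phosphodiesterase inhibitor Ro 20-1724 added with compounds to block cAMP breakdown; nearly all actives have a fitted effect of over 60% in size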
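Cells stably selected in G418 were plated at 2000/well, grown 16-24 hr, then given compounds in DMSO with the PDE inhibitor […] (300 uM solution added) for 30 min at 37C; cAMP was read by HTRF.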
IL2 activator: IL-2 activation. AID 652025. activation, % (series mostly up to about 46 µM). IL-2 activation reporter assay, cell-based qHTS; stimulated with anti-CD3/CD4/CD28 beads; in transgenic mouse T cells. hit rate 0.065% among 360,000; in the data active = activation above about 50%; inconclusive = mostly about 30% to 49%
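Quantitative HTS in unstimulated transgenic mouse T cells, with memory T cells as non-tolerant control and PMA/ionomycin as tolerance-bypass control. Compound pretreatment lasted 60 minutes before 18 h bead stimulation; EGFP/DsRed fluorescence read.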
Hits are given with their value; – = inactive; ? = inconclusive; · = no result shown; [ ] = dose if it differs, or a comment. A selection: hits, their analogues and other compounds. The true share with any hit is near 1.5%. Unless noted, calls come from the whole dose curve; as a rule, active = well fitted curve in the direction sought with a large enough effect; inconclusive = small, poorly fitted or top-dose-only effect, or another doubt; inactive = no such curve, though single readings can be large; an effect the other way counts as inactive or inconclusive.

SMILES | gsp antagonist | mIDH1 inhibitor | BRCA1 expr act | gsp ag | IL2 activator
CCOc1ccc(C(=O)Nc2ccc3c(c2)OCCO3)cc1OC | – | – | 10µM | – | –
CN(C)c1ccc(/C=C/c2ccnc3c(Cl)ccc(Cl)c23)cc1 | · | · | – | · | ·
O=C(Nc1ccc(NC(=O)c2ccco2)cc1)c1cnccn1 | – | – | 13µM | – | –
COc1cc(/C=N/OCC(=O)Nc2ccc(OC(F)F)cc2)ccc1OCc1ccccc1 | – | – | – | – | –
COc1cc(NC(=O)Cn2nnc(-c3ccc(C(F)(F)F)cc3)n2)c(C(=O)O)cc1OC | · | – | · | · | ·
CC(C)S(=O)(=O)N1CCN(c2nc(-c3cccs3)nc3ccccc23)CC1 | · | · | – | · | ·
Cc1ccc(N/N=C/c2ccc3c(c2)OCCO3)cc1Cl | – | – | 3.16µM | – | –
COc1ccc2c(c1)-c1nc(NC(=O)c3ccco3)sc1CC2 | ? | – | – | – | –
Cn1cc(-c2nc3ccccc3[nH]2)c2ccccc21 | – | – | 11.2µM | – | –
CCOC(=O)C(C)Sc1nnc2c3ccccc3n(C)c2n1 (configuration not stated) | – | – | – | ? | –
C/C(=N\Nc1ncc(Cl)cc1Cl)c1ccccn1 | – | – | – | –[15.4 µM] | 71
COc1ccccc1CNC(=O)CCc1c(C)c2cc3c(C)c(C)oc3cc2oc1=O | · | – | · | · | ·
CCOC(=O)C1CCN(C(=O)CN2c3ccc(CC)cc3-c3ccccc3S2(=O)=O)CC1 | · | – | · | · | ·
O=C(CCN1C(=O)c2cccc3cccc(c23)C1=O)N1CCOCC1 | – | – | 13µM | –[15.4 µM] | –
Cc1ccc(Cc2nc(-c3ccccn3)no2)cc1 | – | – | 2.2µM | – | –
CC1CCN(CCc2nc3cc(NC(=O)Nc4ccccc4)ccc3n2C)CC1 | – | – | 14µM | – | –
O=C(Nc1ccc(Br)cc1)c1cnc[nH]1 | – | – | 13µM | ? | –
CCOc1ccc(-c2cn(-c3ccc(OC)cc3)c(SC)n2)cc1 | – | – | 11.2µM | –[15.4 µM] | –
O=C(OCc1ccccc1)N1CCC2CC1c1c2cccc1N1CCOCC1 (configuration not stated) | · | · | – | · | –
O=C(Nc1sc(-c2ccccc2)cc1C(=O)O)c1ccccc1 | ? | – | 11.2µM | – | –
C=CCN1C(=O)/C(=C/c2ccc(OC(C)=O)c(OCC)c2[N+](=O)[O-])SC1=S | 25µM | – | – | – | –
CCOC(=O)c1c(-c2ccccc2)csc1NC(=O)/C(C#N)=C/c1ccc(OC)c(OC)c1 | – | – | – | ? | –
CCOC(=O)c1cnc2ccc(OCC)cc2c1NCc1ccccc1OC | 31.6µM | – | – | –[15.4 µM] | –
O=C(CCCn1c(=O)c2cccn2c2ccc(F)cc21)NCCc1ccccc1 | · | – | · | · | ·
C/C(=N/NC(=O)c1ccco1)c1ccc(NC(=O)c2ccc(F)cc2)cc1 | ? | – | 7.1µM | – | –
SMILES | gsp antagonist | mIDH1 inhibitor | BRCA1 expr act | gsp ag | IL2 activator
Cc1cccc(-c2noc(-c3ccccc3C(=O)NCC3CCCO3)n2)c1 (configuration not stated) | – | – | 6.3µM | – | –
CCN1CCN(C(=O)c2cc3ccc(OC)cc3[nH]2)CC1 | – | – | 11µM | – | –
COc1ccccc1C(=O)NC(=S)Nc1cccnc1Cl | – | – | – | ? | –
Cc1ccc(C(=O)NC(=S)Nc2cccnc2Cl)cc1 | – | – | 11.2µM | –[15.4 µM] | –
COc1cc(NC(=O)CC(C)C)ccc1NC(=O)c1ccco1 | – | – | 7.9µM | – | –
Cc1ccc(NC(=S)N2CCCCCC2)cc1 | – | – | 13µM | –[15.4 µM] | –
Cc1nc2ccccc2n1CCc1nc2c3ccccc3nc(SCc3cccc(F)c3)n2n1 | · | – | · | · | ·
COc1ccc2c(c1OC)C(=O)N(c1cccc(C(F)(F)F)c1)C2 | – | – | 2.82µM | – | –
COc1ccc(C(=O)/C(=C/N(C)C)S(=O)(=O)c2ccccc2)cc1 | – | – | 3.2µM | –[15.4 µM] | –
COc1ccc(N2CCN(C(=O)c3nc4nc(C)cc(C)n4n3)CC2)cc1 | – | – | – | –[15.4 µM] | –
CCOC(=O)c1c(NC(=O)CN(CC)CC)sc2c1CCN(C(=O)OCC)C2 | – | – | – | – | –
c1ccc(CCNc2ncnc3ccccc23)cc1 | – | – | 2µM | – | –
CCC(NC(=O)Nc1nnc(C(F)(F)F)s1)(C(F)(F)F)C(F)(F)F | 4.5µM | – | – | – | –
COCCn1c(SCc2ccc(OC)c(F)c2)nnc1-c1ccncc1 | – | – | – | – | –
COc1ccc(C)cc1S(=O)(=O)NC1CC1 | – | – | – | –[15.4 µM] | –
COc1cc(N=Nc2ccc3ccccc3c2)ccc1O | – | – | 5.01µM | – | –
CC(=O)c1sc(NC(=O)c2ccccc2F)nc1-c1ccccc1 | ? | – | 2µM | –[15.4 µM] | –
FC(F)(F)c1cnc(Oc2ccc(-c3nnco3)cc2)c(Cl)c1 | – | – | – | – | –
Cc1nc2ccc(NC(=O)Cc3cccs3)cc2s1 | – | – | 3.5µM | – | –
CCOC(=O)c1sc(-c2ccccc2)cc1N | – | – | 13µM | – | –
CC(C)n1cnnc1SCC(=O)Nc1ccc(N2CCCCC2)cc1 | – | – | – | –[15.4 µM] | –
O=C1c2cccc3c(N4CCCCC4)ccc(c23)C(=O)N1c1ccccn1 | – | – | – | – | –
COc1cc2nc(CCNCc3ccccc3)nc(NC3CCN(C)CC3)c2cc1OC | · | · | – | · | ·
Cc1ccc(C(=O)Nc2ccc(Cl)cc2C)c(Cl)c1 | – | – | 3.16µM | –[15.4 µM] | –
CCCCCCn1c(SCC#N)nc2ccccc2c1=O | · | · | – | · | ·
SMILES | gsp antagonist | mIDH1 inhibitor | BRCA1 expr act | gsp ag | IL2 activator
O=S(=O)(c1cccc(-c2cn3cccnc3n2)c1)N1CCOCC1 | – | – | – | 18µM | –
Clc1cccc(Cl)c1CNC1CCCC1 | – | – | – | – | 104
Brc1ccc(-c2csc(N3CCCCCC3)n2)cc1 | – | – | ? | – | –
Cc1nn2c(NCCOCCO)c3c(nc2c1-c1ccccc1)CCCC3 | – | – | – | – | –
Cc1ccc(NC(=O)c2ccc(NC(=O)c3ccccc3)cc2)cc1C | – | – | – | – | –
Cc1cc(Cl)ccc1OCC(=O)N1CCCCC1 | – | – | 11.2µM | – | –
CCC(=O)Nc1ccc(NC(=O)c2ccco2)c(OC)c1 | – | – | – | – | –
COc1ccc(-c2noc(-c3cccnc3N3CCN(c4ccc(OC)cc4)CC3)n2)cc1 | · | – | – | · | ·
Cc1ccccc1-c1cnc(C(O)c2ccccc2)[nH]1 (configuration not stated) | · | · | 4.5µM | · | –
CC(=O)Nc1ccc(-c2nnc(SCc3ccccc3)n2C)cc1 | · | · | – | · | ·
N/C(=N\OC(=O)c1ccccc1F)c1ccc([N+](=O)[O-])cc1 | – | – | 2.8µM | – | –
Brc1ccccc1C1CC(c2ccccc2)=Nc2ccccc2N1 (configuration not stated) | – | – | – | –[15.4 µM] | –
CCc1cccc(C)c1NC(=O)CSc1nnc(CCCOc2ccc(Cl)cc2Cl)n1C | 10µM | – | – | – | –
Cc1ccccc1C(=O)O/N=C(\N)Cc1cccs1 | – | – | 8.9µM | ? | –
